From PubChem BioAssay (NCI)
Compounds without any hit were thinned out: in the full panel of roughly 83,000, 20% have a hit.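 Compound tested at a single concentration for 48 hours in 96-well plates; a percent growth value below 10 was scored as active.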 Unmarked numbers belong to inactive results. Calls of active or inactive are those of the source.

Assays:
Test in all cases: NCI-60 one-dose screen, 48 h (100 = growth as untreated, 0 = no growth, -100 = all killed)
Conditions in all cases: 10 µM unless noted
NCI-H23 lung = tested on: NCI-H23 lung
NCI-H226 lung = tested on: NCI-H226 lung
NCI-H322M lung = tested on: NCI-H322M lung
HOP-62 NSCLC = tested on: HOP-62 NSCLC
NCI-H460 lung = tested on: NCI-H460 lung
HOP-92 NSCLC = tested on: HOP-92 NSCLC
NCI-H522 lung = tested on: NCI-H522 lung
A549/ATCC NSCLC = tested on: A549/ATCC NSCLC
786-0 renal = tested on: 786-0 renal
COLO 205 colon = tested on: COLO 205 colon
DU-145 prostate = tested on: DU-145 prostate
MALME-3M melanoma = tested on: MALME-3M melanoma
MDA-MB-231 breast = tested on: MDA-MB-231 breast
RXF 393 renal = tested on: RXF 393 renal
SF-268 CNS = tested on: SF-268 CNS
SF-295 CNS = tested on: SF-295 CNS
SF-539 CNS = tested on: SF-539 CNS
UACC-257 melanoma = tested on: UACC-257 melanoma
M14 melanoma = tested on: M14 melanoma
K-562 leukemia = tested on: K-562 leukemia

Compound	growth (NCI-H23 lung)	growth (NCI-H226 lung) [%]	growth (NCI-H322M lung) [%]	growth (HOP-62 NSCLC) [%]	growth (NCI-H460 lung)	growth (HOP-92 NSCLC)	growth (NCI-H522 lung)	growth (A549/ATCC NSCLC)	growth (786-0 renal)	growth (COLO 205 colon)	growth (DU-145 prostate) [%]	growth (MALME-3M melanoma)	growth (MDA-MB-231 breast)	growth (RXF 393 renal)	growth (SF-268 CNS)	growth (SF-295 CNS) [%]	growth (SF-539 CNS)	growth (UACC-257 melanoma) [%]	growth (M14 melanoma)	growth (K-562 leukemia) [%]
COc1ccc2[nH]c(=O)c(/C=C/C(=O)c3ccc(Nc4nccc(-c5ccc6ccccc6c5)n4)cc3)cc2c1	104%	96.6	97.7	102	102%	81.8%	99.5%	97.3%	93.5%	104%	99.9	101%	96.2%	102%	94.9%	101	101%	95.2	101%	
N#Cc1ccc(NC(=O)Nc2ccc(Cc3ccc(NC(=O)Nc4ccc(C#N)cc4)cc3)cc2)cc1	-4.62% (active)	37.7	63.3	50.2	17.2%	46.8%	28.2%	41.3%	49.3%	29.5%	40.5	27.5%		51.4%	44.5%	12.1	50.7%	26.3	37.2%	11.5
C=CCSc1nnc(-c2ccc(C(C)(C)C)cc2)n1-c1cccc(C(F)(F)F)c1	35.4%	44.7	77.7	67.3	29.3%	28.9%	37.3%	21.2%	30.4%	41.1%	54.3	66.1%		18.1%		29.3	69.5%	48.5	45.3%	20.3
NCCN1CCN(c2nccc(-c3ccc4ccccc4c3)n2)CC1	87.2%	81.9	54.4	74.9	17.6%	27.7%	81.3%	52.3%	47.6%	-78.1% (active)	84.6	60.3%	23.8%	43.1%	63.8%	90.1	-4.96% (active)	68.4	-66.8% (active)	
COc1cccc(NC(=O)c2sc3nc4c(cc3c2N)CN(Cc2ccccc2)CC4)c1	81.2%	57.2	74	31.4	45.6%	42.1%	68%	62.1%	37.2%	78.6%	66.1		62.5%	49.3%	42.9%	49.6	30.5%	61.2	68.2%	33.2
CC(=O)/C(=C/c1cccc(Cl)c1)C(=O)c1ccccc1	90.2%	84.1	100	95.7	102%	88.7%	56.6%	82.6%	93.2%	107%	92.2	85.5%	84.8%	93.1%	79.2%	96.1	105%	72.3	73.1%	
CC(C)c1c(C(=O)Nc2ccccc2)c(-c2ccccc2)c(-c2ccc(F)cc2)n1CC[C@@H]1CC=CC(=O)O1	1.14% (active)	39.7	58.6	12.4	5.24% (active)	-24.5% (active)	-33.4% (active)	-9.24% (active)	-26.2% (active)	-49.9% (active)	26.3	8.81% (active)	-25.6% (active)	-84.5% (active)	-33.3% (active)	82.3	-18.5% (active)	16.9	-11.2% (active)	
Cc1ccc(Nc2c(C(N)=O)cnc3ccc(-c4csc(N)n4)cc23)cc1	88.3%	88.3	108	96.4	100%	90.2%	101%	95.4%	101%	96.3%	103		98.8%	98.3%	106%	98.7	92%	101	98.6%	113
